Experimental data taken from ChEMBL document CHEMBL4513141, “CO-ADD screening of NIH (USA) - Clinical Collection” (2021).
Results with a measured potency or affinity are listed apart.

tested on: Staphylococcus aureus; conditions: Concentration 20 uM; ASSAY_TEST Inhibition of Bacterial Growth; detection method Absorption (OD600); MEDIA CAMHB; plate type 384well; NBS; CORNING #3640; time 18 hr

Structure (SMILES)	Inhibition
Nc1ncnc2c1ncn2[C@@H]1O[C@H](CO)[C@@H](O)[C@@H]1O [VIDARABINE]	17.44%
CC(C)NCC(O)COc1ccc(CC(N)=O)cc1 (stereo not drawn) [ATENOLOL]	9.69%
Cc1c(C(=O)NN2CCCCC2)nn(-c2ccc(Cl)cc2Cl)c1-c1ccc(I)cc1	8.26%
CC(=O)OCC(=O)C12OC3(CCCC3)OC1CC1C3CCC4=CC(=O)C=CC4(C)C3(F)C(O)CC12C (stereo not drawn)	19.97%
COc1ccc(OC)c(C(O)CNC(=O)CN)c1.Cl (stereo not drawn) [MIDODRINE HYDROCHLORIDE]	15.42%
CCC(=O)[N-]S(=O)(=O)c1ccc(-c2c(-c3ccccc3)noc2C)cc1.[Na+] [PARECOXIB SODIUM]	0.13%
CN(C)CCCN1c2ccccc2CCc2ccc(Cl)cc21.Cl [CLOMIPRAMINE HYDROCHLORIDE]	14.19%
Cc1cn([C@H]2C=C[C@@H](CO)O2)c(=O)[nH]c1=O [STAVUDINE]	17.22%
Sc1ncnc2nc[nH]c12 [MERCAPTOPURINE ANHYDROUS]	22.75%
c1ccc2[nH]c(-c3cscn3)nc2c1 [THIABENDAZOLE]	9.35%
O=C(O[C@H]1[C@H](Oc2ccccc2COC(=O)C2(O)C=CCCC2=O)O[C@H](CO)[C@@H](O)[C@@H]1O)c1ccccc1 (stereo partly drawn) [TREMULACIN]	15.86%
CC1=Nc2ccc(Cl)cc2S(=O)(=O)N1 [DIAZOXIDE]	9.13%
CC(COc1ccccc1)NC(C)C(O)c1ccc(O)cc1.Cl (stereo not drawn) [ISOXSUPRINE HYDROCHLORIDE]	10.12%
